Reference: PubChem BioAssay AID602258 (National Center for Advancing Translational Sciences (NCATS), 2012)
Records with an inconclusive call do not appear. The source made the active and inactive calls. Calls follow the shape of the dose curve; as a rule, active = well fitted activation curve with a large enough effect; inconclusive = small, poorly fitted or top-dose-only effect; inactive = no such curve, though single readings can be large or run the other way.

What follows are molecules tested against Relaxin receptor 2 (Homo sapiens) (UniProt Q8WXD0) (assay: qHTS Assay for Agonists of the Relaxin Receptor RXFP1: RXFP2 SAR). Conditions: HEK293 RXFP2 cAMP TR-FRET agonist, 30 min; series mostly up to 78.1 µM.
Relaxin receptor 2 (Homo sapiens), sequence (Q8WXD0 whole entry, looked up): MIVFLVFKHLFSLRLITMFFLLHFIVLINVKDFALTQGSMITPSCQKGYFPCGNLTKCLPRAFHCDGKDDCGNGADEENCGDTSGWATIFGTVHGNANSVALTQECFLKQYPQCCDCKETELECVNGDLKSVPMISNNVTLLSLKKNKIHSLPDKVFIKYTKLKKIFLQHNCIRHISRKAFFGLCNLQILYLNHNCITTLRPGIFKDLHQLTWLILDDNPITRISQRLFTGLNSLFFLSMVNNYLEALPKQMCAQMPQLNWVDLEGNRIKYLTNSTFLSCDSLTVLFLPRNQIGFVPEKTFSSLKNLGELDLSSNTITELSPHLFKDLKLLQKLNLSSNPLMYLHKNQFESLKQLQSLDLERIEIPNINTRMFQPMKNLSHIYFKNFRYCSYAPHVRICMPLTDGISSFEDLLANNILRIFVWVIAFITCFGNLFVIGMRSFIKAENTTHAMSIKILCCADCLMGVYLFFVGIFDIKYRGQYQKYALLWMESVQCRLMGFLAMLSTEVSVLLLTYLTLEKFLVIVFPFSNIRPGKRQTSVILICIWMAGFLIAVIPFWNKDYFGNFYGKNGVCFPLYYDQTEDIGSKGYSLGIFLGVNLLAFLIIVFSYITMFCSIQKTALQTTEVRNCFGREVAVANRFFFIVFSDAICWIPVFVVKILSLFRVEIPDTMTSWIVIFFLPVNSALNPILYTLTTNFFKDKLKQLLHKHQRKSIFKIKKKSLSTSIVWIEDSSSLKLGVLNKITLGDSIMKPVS
Text: The relaxin hormone is involved in the variety of biological functions in normal tissues and diseases. The role of relaxin is well-established in female reproduction and parturition, mammary gland and endometrial development, maintenance of myometrial quiescence during pregnancy. Relaxin signaling through its G protein-coupled receptor (GPCR) RXFP1 results in ECM remodeling through regulation of collagen deposition, cell invasiveness, proliferation and overall tissue homeostasis. […] Recombinant human relaxin (rhRlx) is currently being tested in clinical trials as a protective agent in congestive heart failure, in treating severe preeclampsia, and as an anti-fibrotic agent in systemic sclerosis. Upon relaxin binding RXFP1 activation leads to the activation of adenylate cyclase (AC) via Gs. cAMP will activate PKA, which phosphorylates many signaling proteins. Thus, detection of cAMP increase is an easy and reliable indication of relaxin receptor activation. To screen for agonists of the relaxin receptor, a HEK293T cell line stably transfected with RXFP1 was used. RXFP1 activation was assayed by changes in cAMP levels as detected with a time-resolved fluorescence energy transfer (TR-FRET) cAMP detection kit. This assay measures activation of a cell expressing RXFP2, another GPCR targeted by relaxin, to determine the selectivity of compounds for RXFP1. NIH Chemical Genomics Center [NCGC] NIH Molecular Libraries Probe Production Centers Network [MLPCN] MLPCN Grant: R03 MH085705-01A1 Assay Submitter (PI): Alexander Agoulnik
This is a cell-based assay for cAMP second messenger response to screen for agonists of the RXFP2 receptor. The assay was conducted in the presence of a PDE4 inhibitor (Ro 20174). The cells were lysed and the cAMP levels were measured with a TR-FRET cAMP kit. Presence of cAMP in the cell lysate disrupts binding between the cryptate-labeled anti-cAMP and d2-labeled cAMP pair, leading to a decrease in the TR-FRET signal. Data were normalized to the controls for basal activity (buffer only) and 100% activity (29 nM porcine relaxin). The EC50 values were determined from concentration-response data modeled with the standard Hill equation 1536-well assay protocol for the HEK293 RXFP2 cAMP assay: (1) Add 3 ul HEK293 RXFP2 cell culture. 2000 cells/well in DMEM/F12, 10% FBS, 1x Pen/Strep (dispensed offline with MultiDrop Combi). (2) Incubate 16-24 hr at 37C, 5% CO2. (3) Add 1 ul 400uM Ro20174 in DPBS, 0.05% BSA, 0.005% Tween 20. (3) Add 23 nl compounds in DMSO solution. Final concentration was 0.5 - 58 uM. (4) Incubate 30 min at 37C, 5% CO2. (5) Add 1 ul cAMP-d2 in lysis buffer (HTRF cAMP HiRange kit, CisBio). (6) Add 1 ul anti-cAMP antibody-cryptate in lysis buffer (HTRF cAMP HiRange kit, CisBio). (7) Incubate 30 min at room temperature. (6) Detect the assay plate in a ViewLux plate reader (PerkinElmer) with Ex=320 nm, Em1=615 nm and Em2=665 nm. Keywords: relaxin, RXFP1, RXFP2, G-protein coupled receptor, cAMP, agonist, high throughput screening, MLSMR, MLSCN, NIH Roadmap, qHTS and NCGC

Potency, active:
COc1ccccc1C(=O)Nc1ccccc1C(=O)Nc1cccc(C(F)(F)F)c1 5.93 µM
CCOc1ccccc1C(=O)Nc1ccccc1C(=O)Nc1cccc(C(F)(F)F)c1 9.4 µM
COCCOc1ccccc1C(=O)Nc1ccccc1C(=O)Nc1cccc(C(F)(F)F)c1 5.29 µM

Potency, inactive:
CC(C)(C)c1cccc(NC(=O)c2ccccc2NC(=O)C2CCCCC2)c1
Cc1ccccc1C(=O)Nc1ccccc1C(=O)Nc1cccc(C(F)(F)F)c1
Cc1ccccc1NC(=O)c1ccccc1NC(=O)C1CCCCC1
CCOc1ccccc1S(=O)(=O)Nc1ccccc1C(=O)Nc1cccc(S(=O)(=O)C(F)(F)F)c1
CCOc1ccccc1C(=O)Nc1ccccc1CNc1cccc(S(=O)(=O)C(F)(F)F)c1
COCCNc1ccccc1C(=O)Nc1cccc(C(F)(F)F)c1
COc1ccccc1C(=O)Nc1ccc(C(=O)Nc2cccc(C(F)(F)F)c2)cc1
COc1cccc(C(=O)Nc2ccccc2C(=O)Nc2cccc(C(F)(F)F)c2)c1
O=C(Nc1cccc(C(F)(F)F)c1)c1ccccc1NC(=O)C1CCCCC1
CCOc1ccccc1C(=O)Nc1ncccc1C(=O)Nc1cccc(S(=O)(=O)C(F)(F)F)c1
COCCOc1ccccc1C(=O)Nc1cccc(C(F)(F)F)c1
CCC(CC)C(=O)Nc1ccccc1C(=O)Nc1cccc(C(F)(F)F)c1
O=C(Nc1cccc(C(F)(F)F)c1)c1ccccc1NC(=O)C1CCC1
O=C(NCc1cccc(C(F)(F)F)c1)c1ccccc1NC(=O)C1CCCCC1
COc1ccccc1C(=O)Nc1ccccc1C(=O)N(C)c1cccc(C(F)(F)F)c1
CCOc1ccccc1C(=O)Nc1cnccc1C(=O)Nc1cccc(S(=O)(=O)C(F)(F)F)c1
O=C(Nc1ccc(C(F)(F)F)cc1)c1ccccc1NC(=O)C1CCCCC1
